Each structure is given as a SMILES string. Inconclusive results are not listed. Activity calls are given as the source filed them. The call rests on the fitted dose curve; in most records, active means well fitted curve in the direction sought with a large enough effect; inconclusive means small, poorly fitted or top-dose-only effect, or another doubt; inactive means no such curve, though single readings can be large; an effect the other way counts as inactive or inconclusive.

The nature of assay [1]: A2780 Cisplatin Sensitive Ovarian Cancer Cell Toxicity qHTS against the NCATS CANVASS Library (AID 1347353). Further: nearly all actives have a fitted effect of over 60% in size. Further: potency means the concentration at half of the fitted maximal effect. Summed up:
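Luminescent ATP content (ATPLite, 10 min at room temperature) served as the read-out after cells had been exposed to compounds for 72 hours at 37 °C. Dosing followed an 11-point concentration series.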

A short description of assay [2]: SDT Cancer Cell Toxicity qHTS against the NCATS CANVASS Library (AID 1347365). Further: nearly all actives have a fitted effect of over 60% in size. Further: potency means the concentration at half of the fitted maximal effect. Summed up: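 qHTS, SDT dog glioma line, 500 cells/well; cpds 11 pts; 72 hr, 37C, 5% CO2; CellTiterGlo ATP luminescence.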
Assay [3] in a line: qHTS for ATAD5 Antagonist screened against the NCATS CANVASS Library (AID 1347370). Further: nearly all actives have a fitted effect of over 65% in size. Further: potency means the concentration at half of the fitted maximal effect. Summed up: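 HEK293T cells with stably integrated ATAD5-luciferase reporter, 2000/well, 5 h attachment; compounds plus 10 µM 5-fluorouridine, 16 h at 37 °C. Luciferase luminescence read, with CellTiter-Fluor viability read first.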
Assay [4] in a line: qHTS for Hypoxia signaling pathway (HIF-1) antagonists against the NCATS CANVASS Library (AID 1347374). Further: nearly all actives have a fitted effect of over 60% in size. Further: potency means the concentration at half of the fitted maximal effect. Summed up:
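HRE-bla ME-180 cells in medium with 0.5% dialyzed FBS received compounds (11-point series) plus CoCl2 (60 uM addition stock) for 17 hrs at 37C. Beta-lactamase activity read with CCF4 (405 nm ex, 460/530 nm em); CellTiter-Glo viability measured in same wells.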

Assay [5] in a line: qHTS assay for small molecule disruptors of mitochondrial membrane potential screened against the NCATS CANVASS Library (AID 1347389). Further: series mostly up to about 46 µM; nearly all actives have a fitted effect of over 60% in size. Summed up:
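HepG2, 2,000 cells/well, attached overnight; compound 1 hr, 37C, 5% CO2; Mito-MPS dye 30 min, 37C; fluorescence 535 nm (monomer) and 590 nm (aggregate); decreased 590/535 ratio = depolarization.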

Assay [6] is described as follows: HPAF-II Cancer Cell Toxicity qHTS against the NCATS CANVASS Library (AID 1347346). Further: nearly all actives have a fitted effect of over 55% in size. Further: potency means the concentration at half of the fitted maximal effect. Summed up: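 Luminescence from CellTiter-Glo, added after 72 h compound exposure and a 15 min room-temperature incubation, served as the viability readout. HPAF-II cells (1000/well) received an 11-point concentration series.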
Assay [7] can be described thus: qHTS for Inflammasome Signaling Inhibitors: IL-1-beta AlphaLISA screen against the NCATS CANVASS Library (AID 1347379).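 Further: human THP-1 cells primed with LPS then triggered with ATP; secreted IL-1B measured as AlphaLISA emission at 615 nm.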 Further: potency means the concentration at half of the fitted maximal effect. Summed up: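 THP-1 cells pretreated 1 hr with compound (up to 57.5 uM final), then stimulated with LPS (250 ng/mL final) and ATP (1.25 mM final). Secreted IL-1B measured by AlphaLISA after 16 hr; glyburide as positive control.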
Assay [8] can be described thus: qHTS for Activators of p53 Stress Response Pathway screened against the NCATS CANVASS Library (AID 1347388). Further: potency means the concentration at half of the fitted maximal effect. Summed up: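 p53RE-bla HCT-116 cells (4000/well) were pre-incubated for 5 h, then treated with compound (11 points) for 16 h at 37C. After 2 h with CCF4, the 460/530 nm ratio gave reporter activation; CellTiter-Glo measured viability.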
Assay [9] can be described thus: Secretion counterscreen for inhibitors of the SERCaMP assay screened against the NCATS CANVASS Library (AID 1347390).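 Further: light from luciferase secreted into medium read as a measure of general secretion.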 Further: potency means the concentration at half of the fitted maximal effect. Summed up:
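SH-SY5Y cells expressing constitutively secreted GLuc, 1000 cells/well, attached 4 h at 37C, then exposed to compounds (0.001 - 77 uM, 11-pnt series) for 20 h. Coelenterazine added; luminescence read to flag secretory-pathway interferers.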

Assay [10] can be described thus: Vero-766 cells viability qHTS against the NCATS CANVASS Library: Counterscreen for Zika virus inhibition assay (AID 1347394). Further: nearly all actives have a fitted effect of over 60% in size. Further: potency means the concentration at half of the fitted maximal effect. Summed up: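 Uninfected Vero 766 (African green monkey) cells, 1000/well, attached overnight, then exposed 72 h at 37C to compounds (11-point qHTS). Viability read by CellTiter-Glo luminescence; media-only wells served as 100% inhibition.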

In the case of `C[C@]12CC(O)C3[C@@H](CCC4C[C@@H](O)CC[C@@]43CO)[C@@]1(O)CC[C@@H]2C1=CC(=O)OC1` (some centres not stated), the values for the Potency in [1], in assay [2] and in assay [4] were 16600 nM (active), 10500 nM (active) and 9410 nM (active), respectively. Further, the Potency entry in assay [3] and in assay [5] was “inactive” in each case.

Regarding `C/C(=C\[C@H](C)C(=O)C[C@H](O)CC1CC(=O)NC(=O)C1)[C@@H]1OC(=O)/C=C/CC/C=C/C=C/[C@@H]1C`, the Potency in assay [6] was 94.3 nM (active); in assay [1], 33.2 nM (active); in [2] it was 66.2 nM (active); in [3] it was 105 nM (active); in assay [4], 37.5 nM (active); in assay [7] it was 2430 nM (active). Besides, the Potency was 305 nM (active) in [9] and 6600 nM (active) in assay [10]. Further, the Potency result in [8] and in [5] was “inactive” each time.

With `CO[C@H]1C[C@H](O[C@H]2[C@@H](O)C[C@H](O[C@H]3CC[C@]4(C=O)[C@H]5CC[C@]6(C)C(C7=CC(=O)OC7)CC[C@]6(O)[C@@H]5CC[C@]4(O)C3)O[C@@H]2C)O[C@H](C)[C@H]1O[C@H]1C[C@@H](OC)[C@@H](O[C@@H]2O[C@H](CO)[C@@H](O)[C@H](O)[C@H]2O)[C@@H](C)O1` (some centres not stated), the Potency in assay [6] was 376 nM (active); in assay [1], 83.3 nM (active); in [2] it was 148 nM (active); in assay [3], 660 nM (active); in assay [4] it was 118 nM (active); in assay [7], 1530 nM (active). The Potency in assay [9] is 767 nM (active). In addition, the Potency result in assay [5] is “inactive”.

Regarding `C[N+](C)(C)CCc1c[nH]c2ccccc12`, the Potency result in assay [6], in assay [1], in assay [2], in [3], in assay [4] and in assay [7] was “inactive” throughout. For the same compound, the Potency result in assay [8], in assay [5], in assay [9] and in [10] was “inactive” throughout.

With `CC[C@H]1CN2CCc3c([nH]c4cccc(OC)c34)[C@@H]2C[C@@H]1/C(=C\OC)C(=O)OC`, the Potency result in assay [6], in assay [3], in assay [4], in assay [7], in assay [8] and in assay [10] was “inactive” throughout.

On to `CO[C@H]([C@@H](C)[C@H]1O[C@]1(C)C[C@H](C)/C=C/C=C(\C)[C@H]1O[C@@H](CC(=O)O)CC[C@@H]1C)[C@@H](C)O`, for which the Potency in [6] is 26.6 nM (active); in [1], 5.3 nM (active); in assay [2] it was 14.8 nM (active); in assay [7], 38.5 nM (active); in assay [8] it was 14.8 nM (active). Further, the Potency result in [3], in [5] and in assay [9] was “inactive” in each case.

Regarding `C=CC(C)(C)[C@@]12C[C@H]3C(=O)N/C(=C/c4cnc[nH]4)C(=O)N3[C@@H]1Nc1ccccc12`, the Potency result in assay [6], in assay [1], in assay [2], in assay [3], in assay [4] and in assay [7] was “inactive” in each case. Moreover, the Potency result in [8], in assay [5], in assay [9] and in assay [10] was “inactive” each time.

The values are drawn from PubChem BioAssay (NCATS).
